According to PubChem BioAssay:

Assay: MM1S cell viability effects, profiling panel, calcein-AM fluorescence, 48 h, basal (AID 1165);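 further: viability of MM1S multiple myeloma cells under basal unstimulated conditions; test concentration not given here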
Details: higher = more signal
Compound `O=C1O[C@@H](c2ccccc2)[C@@H](c2ccccc2)N2[C@@H](c3ccc(OCCO)cc3)[C@]3(C(=O)Nc4ccc(C#CC5(O)CCCCCC5)cc43)[C@@H](C(=O)Nc3nc4ccccc4s3)[C@H]12` has a z-score of -1.64.
For `COCCCN1C(=O)[C@@]2(c3ccc([N+](=O)[O-])cc3)CC(=O)N(CC34CC5CC(CC(C5)C3)C4)[C@@H]2c2ccc(CO)cc21`, the z-score was 0.657.
For `O=C1C2C=CC(C(O)c3cccs3)N(Nc3ccc([N+](=O)[O-])cc3)C2C(=O)N1c1ccccc1` (stereo unspecified), the z-score was -0.752.
In the case of `C=C1C(=O)C=C2CN(C(=O)c3ccccc3)[C@@](Cc3ccc(OC)cc3)(C(=O)OC)[C@@H]12`, the z-score was -1.73.
Compound `CCOC(=O)C[C@H]1[C@H](OC(=O)c2cc3ccccc3oc2=O)[C@@H](NC(=O)CC(C)C)c2cc(OCCCO)ccc2N1C(=O)Cc1ccc(OC)cc1` has a z-score of 0.12.
`CCOC(=O)C1=CC[C@@H](c2ccccc2)N(S(=O)(=O)c2ccc(C)cc2)[C@H]1c1ccccc1I` gave a z-score of -0.676.
